We go through 55 molecules from ChEMBL document CHEMBL4513216, “Probing the Open Global Health Chemical Diversity Library for Multistage-Active Starting Points for Next-Generation Antimalarials” (ACS Infect Dis, 2020).

Each structure is given as a SMILES string. Screen size: about 69,000 compounds; about 8,600 (12%) showed an effect of 50% or more. This excerpt belongs to a sample that is enriched for strong results.

The experiment has as its system Plasmodium berghei. The experiment is described as follows: Screen against P. berghei liver stage (PbLuc), transformed with Luciferase, at 10uM. The format is functional, HepG2. The note with it: tested at 10 uM.
`COC1COC2(CCN(c3ccc(C#N)cc3)CC2)C1` (stereo not given): the INHIBITION was -36.5%. With `COCCCNc1c(-c2ccccc2)c(=O)c1=O` the figure was 25.3%; with `O=C(C1CCCC1)N1CCC2(CC1)COCCN2CC1CC1`, 39.1%; with `O=C(CN1C=Nc2ccccc2S1(=O)=O)NCCc1cccs1`, 53.8%.

For the molecule `c1cnc(-c2nc(CN3CCCC(Cn4cncn4)C3)cs2)nc1` (stereo not given), the INHIBITION is 15.6%. With `NC(=O)N1CCCN(CC(=O)NCCc2c(F)cccc2F)CC1` the figure was -52.1%; with `Cc1ccc(C2(O)CCN(C(=O)c3cccc(S(C)(=O)=O)c3)CC2)nc1`, -6.09%; with `O=C(c1ccco1)N1CCC2(CCC(=O)N2Cc2cccc(F)c2)CC1`, -4.27%. `Cc1cc(C)n(CC2CCN(CC(O)CN3CCOCC3)CC2)n1` (stereo not given): the INHIBITION was -5.22%.

`O=C(c1cnc(-c2cccnc2)nc1)N1CCC(c2ccncc2)CC1`: the INHIBITION worked out at 21.8%. Turning to `CCS(=O)(=O)N1CCOC2(COCCN(C(C)=O)C2)C1` (stereo not given), the INHIBITION was 18.7%. On to `CCC(C)NC(=O)Nc1cccc(OC)c1` (stereo not given), for which the INHIBITION was determined as -32%. With `CC(=O)Nc1nccn1Cc1ccccc1Cl`, the INHIBITION is given as 50.5%. With `Cc1nc(CN2CCN(c3ncnc4ccccc34)CC2)no1` the figure was 94.1%; with `Cc1nnc(N2CCCC3(CN(Cc4ccc(C)s4)CCO3)C2)o1` (stereo not given), 1.81%; with `COc1ccc(CN2CCn3cncc3C2)cc1Cn1cncn1`, 16.1%. Regarding `CCc1sc(C(=O)N2CCC(Nc3ccc(C)nn3)CC2)cc1C`, the INHIBITION worked out at 42%. Take `CCOC(=O)N1CCN(c2nc(NCCO)c3ccccc3n2)CC1`: the INHIBITION was 6.54%.

Turning to `O=C1NCCN1C1CCN(CCOc2ccccc2F)CC1`, the INHIBITION is 63.85%. Take `COCCCNC(=O)Nc1cccc2c1CCN(S(C)(=O)=O)C2`: the INHIBITION is reported as 17.5%.

`Cc1ccc(OCCC(=O)NC(C)c2ccncc2)cc1` (stereo not given): the INHIBITION is given as 41.6%. As to `CC(C)NC(=O)c1ccc2c(c1)C1(CCN(C(C)C)CC1)C(=O)N2`, the INHIBITION worked out at -25.1%. As for `O=C(c1cncc(Br)c1)N1CCCc2c(F)cc(F)cc21`, the INHIBITION is listed as 0.705%. For the molecule `Cn1nc2c(cc1=O)CN(Cc1nc(-c3cccs3)no1)CC2`, the INHIBITION is 26.1%. With `Cn1cc2c(n1)C(COCC1CC1)CN(Cc1ccccn1)C2` (stereo not given) the figure was 12.5%; with `O=C(O)c1ccc2ccc(N3CCN(CC4CC4)CC3)n2c1`, 54.1%; with `FC1(F)CCN(Cc2cccnc2)CC12CCN(c1ccccn1)C2` (stereo not given), 68.2%. On to `Cc1cc(OCC(=O)NCc2ccc(F)cc2)nnc1C`, for which the INHIBITION was -3.08%. Turning to `O=C1CCCCCN1Cc1nc(C2(c3ccc(F)cc3)CCOC2)no1` (stereo not given), the INHIBITION worked out at -26.8%. On to `CNc1nc2cn(CCc3ccccc3)c(=O)c-2c[nH]1`, for which the INHIBITION is reported as -32.1%.

Consider `CN(C)c1ccc(C(=O)Nc2cn[nH]c2)cc1`, for which the INHIBITION is 4.885%. Under `O=S(=O)(NCC(O)c1ccc(C(F)(F)F)cc1)C1CC1` (stereo not given) stands 72.2%; under `CS(=O)(=O)CC(=O)N1C[C@H]2CCC[C@@]2(COCc2ccccn2)C1`, 25%; under `Cc1ccc(O)c(C(=O)N2C[C@@H](C(=O)O)[C@H](c3ccccc3)C2)c1`, 19.4%. Under `Cc1cc(NC(=O)NC2CCN(C(C)C)CC2)c2ncccc2c1` stands 70.5%; under `Cc1ccc(CN(CCCO)Cc2nc3ccccc3[nH]2)s1`, 29.1%; under `CCc1nc(N2CCCC(CO)(CCOC)C2)ncc1C` (stereo not given), -1.83%. With `NC(=O)CN1CCCC(Cc2ccc(N3CCOCC3)nn2)C1` (stereo not given), the INHIBITION was 15.9%. On to `O=C(O)C1(Cc2ccccc2Cl)CCN(c2ncccc2F)CC1`, for which the INHIBITION was 43.5%. Under `Cc1nc(N(C)CCCc2nccn2C)c2nc(C)oc2n1` stands -26.7%. On to `Cc1ccc(CN2CCC3(CCCN(Cc4ccc(F)c(F)c4)C3)C2)o1` (stereo not given), for which the INHIBITION is given as 54.7%. On to `COc1cc(OC)cc(-c2cc(CN)nc3ccnn23)c1`, for which the INHIBITION is -18.2%.

Turning to `CCOCC1CN(Cc2cnn(C)c2)Cc2nn(C)cc21` (stereo not given), the INHIBITION is listed as 18.2%. With `CCCc1cc(NCc2cc(C)on2)n2nccc2n1` the figure was 23.8%. Turning to `Cn1ccnc1CN1CCCC(Cc2ccnc3ccncc23)CC1` (stereo not given), the INHIBITION came to 29.3%.

Regarding `O=C(NCCNc1ccccn1)Nc1cc(C(F)(F)F)c[nH]c1=O`, the INHIBITION stood at 7.4%.

For the molecule `CN(C)C(=O)[C@@H]1CCO[C@@H]2CCN(c3ncccn3)C[C@@H]21`, the INHIBITION is 8.85%.

For the molecule `CN(CC(C)(CO)CO)C(=O)Nc1cc(F)cc(Cl)c1`, the INHIBITION is given as -35.9%.

Take `CCCc1noc(CCC(=O)N2CCCC2c2ccc(OC)cc2)n1` (stereo not given): the INHIBITION came out at 0.914%. Consider `Cc1ccc(CN2C[C@@H]3COC[C@@H](NS(C)(=O)=O)[C@@H]3C2)o1`, for which the INHIBITION was found to be -6.02%.

As for `O=C(Cn1cc(Cl)cn1)N1CCCC(c2ccn[nH]2)C1` (stereo not given), the INHIBITION came out at 28%. With `Cc1cccc(-n2cc3[nH]c(=O)n(Cc4cccc(F)c4)n3c2=O)c1`, the INHIBITION is 25.2%. Regarding `O=c1c(NCc2ccccn2)c(NCC(O)CN2CCOCC2)c1=O` (stereo not given), the INHIBITION is 50.8%. In the case of `CC(C)N1CCC2(CCCN(c3nccc(C(F)(F)F)n3)C2)CC1`, the INHIBITION stood at -12.2%.

Consider `c1ncn(CC2CN(Cc3csc(C4CCCC4)n3)CCO2)n1` (stereo not given), for which the INHIBITION stood at 58.3%.
